This is a sample that favours compounds with a hit; in the whole collection about 3.9% have one here.
FBA Mtb inh: Mtb FBA enzyme inhibitors, primary screen, biochemical, fluorescence, strain H37Rv; actives 2.3% (n = 360,000); inhibition, % at 1 µM; purified M. tuberculosis FBA, fluorescence read-out; Fructose-bisphosphate aldolase (Mycobacterium tuberculosis (strain ATCC 25618 / H37Rv)), …; in the data active = inhibition above about 27%;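 note: 0% = vehicle and 100% = reference inhibitor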
Target sequence (P9WQA3 whole entry, looked up): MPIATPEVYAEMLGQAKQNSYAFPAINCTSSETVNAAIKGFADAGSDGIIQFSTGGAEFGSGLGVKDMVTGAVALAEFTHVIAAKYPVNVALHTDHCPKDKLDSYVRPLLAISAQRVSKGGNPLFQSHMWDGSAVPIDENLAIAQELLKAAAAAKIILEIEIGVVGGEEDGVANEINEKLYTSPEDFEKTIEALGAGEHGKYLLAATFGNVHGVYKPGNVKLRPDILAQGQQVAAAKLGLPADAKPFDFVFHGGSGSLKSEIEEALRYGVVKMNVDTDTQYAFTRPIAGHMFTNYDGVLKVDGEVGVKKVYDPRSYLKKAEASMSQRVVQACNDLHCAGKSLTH
PrPC TRFRET: inhibitors of human cell surface prion protein PrPC, primary screen, cell-based, TR-FRET | TR-FRET read-out | inhibition, % at 13.8 µM | Major prion protein (Homo sapiens), P04156 | actives 0.43% (n = 370,000); in the data active = inhibition above about 24%; note: 0% = median of the test wells and 100% = reference compound wells
GDH-TPI inh: GDH-TPI coupling enzyme inhibitors, primary screen, artefact control for M. tuberculosis FBA inhibitor project, biochemical, absorbance, full deck; GDH-TPI coupled enzyme counterscreen, NADH absorbance; inhibition, % at 4.8 µM; actives 1.2% (n = 360,000); AID 588335, 2011; in the data active = inhibition above about 30%;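 note: 0% = DMSO wells and 100% = wells lacking the enzyme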
3CLpro inhibitor: SARS-CoV 3CLpro protease inhibitors, primary screen, biochemical, quenched FRET; recombinant SARS-CoV 3CLpro, quenched FRET peptide cleavage; inhibition, % at 6 µM; actives 0.14% (n = 290,000); Replicase polyprotein 1ab (Severe acute respiratory syndrome coronavirus), P0C6X7; in the data active = inhibition above about 12%
Vc quorum ag: inducers of Vibrio cholerae quorum light production without autoinducers, primary screen, BH1578 luxS cqsA deficient, single point. V. cholerae BH1578 lux reporter, luminescence, 6 h. activation, % at 18.7 µM. actives 0.16% (n = 350,000). AID 588436, 2011; in the data active = activation mostly above about 9.7%, no sharp cut-off
An asterisk follows results filed as active; i = inactive; . = not tested or not shown; + = active, no number.

SMILES	FBA Mtb inh	PrPC TRFRET	GDH-TPI inh	3CLpro inhibitor	Vc quorum ag
COc1cc(-c2cc3nc4ccccc4n3c(N)c2C#N)cc(OC)c1OC	+	-7	9	-2	i
C=CCn1c(N)c(C(=O)OC(C)CC)c2nc3ccccc3nc21 (stereo not drawn)	167*	3	20	-4	i
CCOc1cc(N2CCOCC2)c(OCC)cc1NC(=O)c1nn(CC)c(=O)c2ccccc12	-1	7	5	.	-1
CC(/C=N\NC(=O)Cn1c(C)nc2ccccc21)=C\c1ccccc1	2	2	11	0	i
COC(=O)c1ccc(C(=O)OC)c(NC(=S)N2CCC(C(N)=O)CC2)c1	18	3	2	-1	0
CN(C)CCCn1c(N)c(S(=O)(=O)c2ccccc2)c2nc3ccccc3nc21	113*	9	20	2	i
Nc1ccc(-c2nc3ccc(N)cc3o2)cc1	+	6	46*	-3	0
COC(=O)c1ccccc1NC(=O)NCC1CCN(Cc2ccc(OC)cc2)CC1	.	-9	.	.	.
Fc1ccc(-c2ccnc3nc(N4CCOCC4)nn23)cc1	52*	-8	8	0	-5
O=C(Cc1ccc([N+](=O)[O-])cc1)OCc1c(F)cccc1Cl	-3	-1	3	3	i
CC(=O)Nc1cnc(-c2cc(C)c(O)c(C)c2)cn1	0	-2	32*	.	-1
CC(O)(c1ccc(F)c(F)c1)c1nc(-c2ccoc2)cs1 (stereo not drawn)	4	-1	13	.	0
COc1ccc(-c2cn3cccnc3n2)cc1NC(=O)C1CC1	11	.	8	2	1
Cc1ccc(C(=O)N2N=C(c3ccccc3O)CC2c2ccccc2)cc1 (stereo not drawn)	3	6	4	6	11
O=C(Nc1ncc(Cc2cccc(C(F)(F)F)c2)s1)c1ccc(-c2cccc([N+](=O)[O-])c2)o1	0	-6	54*	-1	0
CCOC(=O)c1nn(-c2ccccc2)c(C#N)c1N	+	6	10	1	0
CCc1cc(=O)oc2c3c(cc(OCC(=O)NCCCOC)c12)OC(C)(C)CC3	+	6	9	-1	-18
O=C(O)c1ccc(/C=N\Nc2ccc(S(=O)(=O)N3CCOCC3)cc2[N+](=O)[O-])cc1	4	-5	0	7	i
COC(=O)[C@]12CCCCC=C1N(Cc1cccc3ccccc13)C(=O)[C@H](CC(=O)NCCc1ccccc1OC)C2	.	-9	.	.	.
Cc1cc(C)c[n+](-c2[nH]c(=O)sc2/C=N/N=C(\[O-])c2cccnc2)c1	-2	-8	35*	2	i
CCc1cc2c(nc1CC)CCCN2S(=O)(=O)c1ccc(C)cc1	.	5	.	.	.
COc1ccc(C2=NN(C(=O)c3ccco3)C(c3ccco3)C2)cc1OC (stereo not drawn)	0	4	18	-5	0
COc1ccc(C(=O)Nc2nnc(S(=O)(=O)N3CCC(C)CC3)s2)cc1OC	4	3	46*	10	i
CCCOc1ccc(/C=N/NC(=S)Nc2ccccc2[N+](=O)[O-])c(O)c1	.	-13	.	9	.
Cc1c(C=NNc2ccccc2)[nH]c(=O)[nH]c1=O	6	-4	32*	.	-1
SMILES	FBA Mtb inh	PrPC TRFRET	GDH-TPI inh	3CLpro inhibitor	Vc quorum ag
COc1ccc2c(C(=O)NCCCCO)c(-c3ccc(S(C)(=O)=O)cc3)sc2c1	+	-25	20	.	0
CCCCOc1ccc(C(=O)NNC(=O)c2cnccn2)cc1OC	2	3	18	.	i
COc1ccc(-c2nc3ccccc3s2)cc1O	9	-15	36*	5	-1
Cc1cccn2c(=O)c3cc(C(=O)NCC4CCCO4)c(=N)n(C4CCCC4)c3nc12 (stereo not drawn)	+	-25	11	-4	0
COc1ccc(C2C(C(=O)N3CCCCC3)c3ccccc3C(=O)N2C)cc1 (stereo not drawn)	0	-2	0	4	i
COc1ccc(N/C=C2\CCOC2=O)cc1	-3	9	56*	-7	-4
Cc1nc2ccccn2c1C(=O)N/N=C/c1ccccc1[N+](=O)[O-]	3	-15	30	3	-12
COC(=O)CCCn1cc(CN2CC(N3CCN(CCN(C)C)CC3)CS2(=O)=O)nn1 (stereo not drawn)	.	-4	.	.	.
Nc1nc(NCc2ccco2)nc(N2CCN(Cc3ccccc3)CC2)c1[N+](=O)[O-]	1	1	8	1	0
O=C(COc1ccccc1[N+](=O)[O-])N/N=C/C=C/c1ccco1	-1	-8	49*	0	-1
Cc1ccc2nc(-c3ccc(NS(=O)(=O)c4ccccc4)cc3)sc2c1	+	-4	12	4	-2
COc1cc(N=Nc2ccc(C)cc2S(N)(=O)=O)c(C)cc1N	-15	-20	12	.	i
Cc1ccc2c(c1)C1(C(=O)N2)N2CCCC2C(C(=O)c2ccc3ccccc3c2)C12C(=O)Nc1ccccc12 (stereo not drawn)	8	3	3	.	0
OCc1ccccc1OCc1ccccc1	.	2	.	.	.
NS(=O)(=O)c1cc2c(cc1Cl)NCNS2(=O)=O	-2	-2	12	0	24*
COCCN1C=C(C(=O)OC)C(c2ccc(Cl)cc2)C(C(=O)OC)=C1	+	10	9	3	0
COc1ccc(OC)c(NC(=O)c2cccnc2Sc2ccccc2)c1	1	5	6	5	0
CC1Cc2ccccc2N1C(=O)c1cnc2ccccn2c1=O (stereo not drawn)	0	-5	18	-1	0
Nc1[nH]c(C(=O)c2ccccc2)c(-c2ccccc2Br)c1C(=O)c1cccs1	.	4	.	.	.
O=C(Nc1nc2ccc(F)cc2s1)c1cccs1	3	14	40*	3	0
O=C(CN1C(=O)S/C(=C\C=C\c2ccccc2)C1=O)Nc1ccc(O)cc1	0	-1	33*	3	0
CC(C)(C)C(=O)OCc1cn(-c2ccccc2)nn1	0	3	18	-3	0
Cc1ccc(C)c2nc(Cl)c(C3NC(=O)c4ccccc4N3)cc12 (stereo not drawn)	7	12	0	1	i
CCN(CC)c1ccc(C(=O)OCC(=O)NCC2CCCO2)cc1 (stereo not drawn)	0	-4	32*	-1	0
CCOC(=O)c1cc(C)[nH]c(=O)c1C#N	161*	4	-3	1	0
